Inconclusive results are not listed. The source made the active and inactive calls. Unless noted, the call rests on the fitted dose curve.
Assays:
[1] = Nuclear factor erythroid 2-related factor 2/antioxidant responsive element (Nrf2/ARE) small molecule agonists: qHTS cell viability counter screen in human keratinocytes (AID 1919968; active means well fitted curve in the direction sought with a large enough effect in the repeat runs; an effect the other way counts as inactive or inconclusive; further: nearly all actives have a fitted effect of over 55% in size)
Outline: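 Measured as CellTiter-Fluor fluorescence, this readout tracks cytotoxicity in the same wells as the ARE-luciferase screen. HaCaT reporter cells (1,500/well) received compounds after a 5 h pre-incubation and were exposed for 23 h.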

[2] = Nuclear factor erythroid 2-related factor 2/antioxidant responsive element (Nrf2/ARE) small molecule agonists: luciferase reporter gene qHTS assay in human keratinocytes (AID 1919969); further: nearly all actives have a fitted effect of over 35% in size
[3] = target: Gonadotropin-releasing hormone receptor (Homo sapiens) (UniProt P30968); test: Human gonadotropin-releasing hormone receptor (GnRHR) small molecule agonists, calcium flux assay in GnRHR-HEK293 cells (AID 1920063); further: nearly all actives have a fitted effect of over 35% in size
Gonadotropin-releasing hormone receptor (Homo sapiens), sequence (P30968 whole entry, looked up): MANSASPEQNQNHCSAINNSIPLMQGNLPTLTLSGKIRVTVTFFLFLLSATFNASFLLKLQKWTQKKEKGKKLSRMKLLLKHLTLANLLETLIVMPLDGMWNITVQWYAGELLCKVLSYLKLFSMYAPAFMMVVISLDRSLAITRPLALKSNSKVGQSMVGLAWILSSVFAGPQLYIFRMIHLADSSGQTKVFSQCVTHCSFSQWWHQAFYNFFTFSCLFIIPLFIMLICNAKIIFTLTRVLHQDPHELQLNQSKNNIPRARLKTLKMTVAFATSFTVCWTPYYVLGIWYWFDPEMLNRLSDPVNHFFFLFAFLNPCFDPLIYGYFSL
Outline: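 Fluorescence kinetics (480 nm excitation, 540 nm emission; 3 min, 1 s steps) report calcium mobilisation in human GnRHR-HEK293 cells in agonist mode. Dye incubation: 1 h, 37 C.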

[4] = target: KiSS-1 receptor (Homo sapiens) (UniProt Q969F8); test: Human kisspeptin (KISS1R) small molecule agonists, calcium flux assay in KISS1R-HEK293 cells (AID 1920064; active means well fitted curve in the direction sought with a large enough effect in the repeat runs; an effect the other way counts as inactive or inconclusive)
KiSS-1 receptor (Homo sapiens), sequence (Q969F8 whole entry, looked up): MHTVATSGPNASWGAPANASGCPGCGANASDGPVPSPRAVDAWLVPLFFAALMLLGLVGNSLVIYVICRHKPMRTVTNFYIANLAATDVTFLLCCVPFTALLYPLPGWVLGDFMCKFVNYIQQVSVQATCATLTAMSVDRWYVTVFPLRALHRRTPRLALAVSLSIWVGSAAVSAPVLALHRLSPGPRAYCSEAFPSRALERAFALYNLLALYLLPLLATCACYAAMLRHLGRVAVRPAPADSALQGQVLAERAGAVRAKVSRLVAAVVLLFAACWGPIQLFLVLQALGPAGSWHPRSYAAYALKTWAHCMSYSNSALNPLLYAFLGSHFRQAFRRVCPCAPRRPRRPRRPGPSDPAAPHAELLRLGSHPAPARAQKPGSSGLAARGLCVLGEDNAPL
Outline: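 Measures KISS1R agonism through calcium-sensitive dye fluorescence in stably transfected HEK293 cells, read for 3 min after pin-tool compound delivery; 15-point titrations in triplicate.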

[5] = G protein-coupled receptor (GPCR) small molecule agonists, calcium flux assay: HEK293 wild type cell line counter screen (AID 1920065)
Outline: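 Readout: fluorescence at 480 nm excitation/540 nm emission, sampled at 1 s intervals for 3 min. Cells had been cultured 18 h, then dye-loaded 1 h at 37 C before compound or ATP addition.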

[6] = p53 small molecule agonists, cell-based qHTS assay with human liver microsomes (AID 1963577);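 further: p53 response element beta-lactamase reporter cells with liver microsomes plus NADPH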
Outline: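 16 h, 37 C exposure of p53RE-bla cells to compounds with human liver microsomes and NADPH (0.5 mg/mL final each); detection via LiveBLAzer mixture, 2 h dark at room temperature.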

[7] = p53 small molecule agonists, cell-based qHTS assay with human liver microsomes: qHTS cell viability counter screen (AID 1963579); further: nearly all actives have a fitted effect of over 45% in size
Outline: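 In this multiplexed counter screen, the reporter plates were subsequently treated with CellTiter-Glo so that cell viability, reflected by luminescence, could be recorded for p53RE-bla cells dosed 16 h with compounds under microsomal activation (HLM and NADPH).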

[8] = p53 small molecule agonists, cell-based qHTS assay with rat liver microsomes: qHTS cell viability counter screen (AID 1963580); further: nearly all actives have a fitted effect of over 45% in size
Outline: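 p53RE-bla HCT-116 cells (4,000/well) rested 5 h at 37 C, then given Tox21 compounds in DMSO with rat liver microsomes (0.5 mg/mL final) plus NADPH (0.5 mg/mL final) for 16 h at 37 C. Viability read by CellTiter-Glo luminescence after 30 min at room temperature.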

[9] = p53 small molecule agonists, cell-based qHTS assay: qHTS cell viability counter screen (AID 1963581); further: nearly all actives have a fitted effect of over 45% in size
Outline: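 In the same plates used for the p53 bla reporter, HCT-116 cells given compounds for 16 h at 37 C received CellTiter-Glo; luminescence was recorded 30 min later at room temperature.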

[10] = p53 small molecule agonists, cell-based qHTS assay (AID 1963582; active means well fitted activation curve with a large enough effect in the signal ratio in the repeat runs, not every such curve was filed as active; the % refers to the signal ratio)
Outline: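 Compounds are pin-transferred in DMSO onto p53RE-bla cells and incubated 16 h at 37 C. The B/G FRET beta-lactamase substrate is then applied for 2 h at RT and fluorescence recorded.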

[11] = target: 5-hydroxytryptamine receptor 2A (Homo sapiens) (UniProt P28223); test: 5-hydroxytryptamine receptor 2A (HTR2A) small molecule antagonists, cell-based qHTS assay (AID 1963586); further: nearly all actives have a fitted effect of over 45% in size
5-hydroxytryptamine receptor 2A (Homo sapiens), sequence (P28223 whole entry, looked up): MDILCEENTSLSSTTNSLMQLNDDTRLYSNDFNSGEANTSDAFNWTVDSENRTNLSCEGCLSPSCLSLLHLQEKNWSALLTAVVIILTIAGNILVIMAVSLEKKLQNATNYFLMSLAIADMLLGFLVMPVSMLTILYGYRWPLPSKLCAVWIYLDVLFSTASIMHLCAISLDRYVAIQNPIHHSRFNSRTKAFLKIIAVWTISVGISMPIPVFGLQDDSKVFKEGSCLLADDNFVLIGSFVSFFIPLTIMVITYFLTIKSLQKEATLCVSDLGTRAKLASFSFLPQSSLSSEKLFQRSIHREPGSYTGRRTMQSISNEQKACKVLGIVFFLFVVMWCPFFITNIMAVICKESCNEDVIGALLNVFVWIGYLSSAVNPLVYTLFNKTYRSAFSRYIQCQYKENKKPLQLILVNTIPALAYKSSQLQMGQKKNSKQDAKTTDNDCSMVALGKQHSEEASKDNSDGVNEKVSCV
Outline: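 Antagonist-mode intracellular calcium assay: DOI (4 nM) added after 5 min compound pre-incubation at room temperature to dye-loaded HTR2A-CHO cells. Fluorescence followed for 3 min, sampled every second.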

[12] = target: 5-hydroxytryptamine receptor 2A (Homo sapiens) (UniProt P28223); test: 5-hydroxytryptamine receptor 2A (HTR2A) small molecule agonists, cell-based qHTS assay (AID 1963587); further: nearly all actives have a fitted effect of over 30% in size
Outline: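 HTR2A-CHO cells, plated 18 h at 37 C/5% CO2, dye-loaded 1 h at 37 C; compounds in DMSO added by pin tool (agonist mode). Intracellular calcium flux read as kinetic fluorescence on FDSS over 2 min at 1 s intervals.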

[13] = target: Muscarinic acetylcholine receptor M1 (Homo sapiens) (UniProt P11229); test: Cholinergic receptor muscarinic 1 (CHRM1) small molecule antagonists, cell-based qHTS assay (AID 1963588); further: nearly all actives have a fitted effect of over 40% in size
Muscarinic acetylcholine receptor M1 (Homo sapiens), sequence (P11229 whole entry, looked up): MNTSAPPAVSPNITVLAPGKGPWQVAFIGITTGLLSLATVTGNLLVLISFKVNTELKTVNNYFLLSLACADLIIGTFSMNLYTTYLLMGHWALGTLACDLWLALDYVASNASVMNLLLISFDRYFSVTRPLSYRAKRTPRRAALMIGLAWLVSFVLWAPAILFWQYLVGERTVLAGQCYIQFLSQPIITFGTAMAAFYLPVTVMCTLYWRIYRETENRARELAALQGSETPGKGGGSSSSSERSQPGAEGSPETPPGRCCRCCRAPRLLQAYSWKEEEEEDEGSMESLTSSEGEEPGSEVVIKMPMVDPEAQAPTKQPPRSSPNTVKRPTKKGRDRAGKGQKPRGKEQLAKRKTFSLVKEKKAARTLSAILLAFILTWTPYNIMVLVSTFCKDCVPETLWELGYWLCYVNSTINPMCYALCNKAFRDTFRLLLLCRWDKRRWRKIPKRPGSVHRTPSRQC
Outline: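 CHRM1-CHO calcium-flux assay, antagonist mode. Cells were seeded 18 h, dye-loaded 1 h at 37 C and given compound for 5 min at RT, then acetylcholine was added at 50nM. FDSS fluorescence was read 3 min; 15 concentrations, three runs.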

[14] = target: Muscarinic acetylcholine receptor M1 (Homo sapiens) (UniProt P11229); test: Cholinergic receptor muscarinic 1 (CHRM1) small molecule agonists, cell-based qHTS assay (AID 1963589); further: nearly all actives have a fitted effect of over 35% in size
Outline: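 Each compound was tested at 15 concentrations across three independent runs on dye-loaded CHO cells stably expressing human CHRM1, reading intracellular calcium fluorescence kinetically at 1 sec intervals.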

[15] = cAMP Responsive Elements (CRE) small molecule agonists, cell-based qHTS assay (AID 1963590)
Outline: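 Cell line: CRE-bla HEK 293T; medium DMEM/10% dialyzed FBS/0.1 mM NEAA/1 mM pyruvate/25 mM HEPES; 3 h compound exposure; beta-lactamase FRET readout after 2 h substrate loading at RT.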

[16] = cAMP Responsive Elements (CRE) small molecule antagonists, cell-based qHTS assay (AID 1963591; active means well fitted inhibition curve with a large enough effect in the signal ratio in the repeat runs, not every such curve was filed as active; the % refers to the signal ratio)
Outline: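 Inhibition of NKH477-driven (0.25 uM final) CRE-beta-lactamase signal in HEK293T cells, 3 h compound exposure at 37 °C, detected by FRET substrate fluorescence.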

[17] = target: Beta-2 adrenergic receptor (Homo sapiens) (UniProt P07550); test: Adrenergic beta2 receptor (ADRB2) small molecule antagonists, cell-based qHTS assay (AID 1963592); further: series mostly up to about 92 µM; nearly all actives have a fitted effect of over 50% in size
Beta-2 adrenergic receptor (Homo sapiens), sequence (P07550 whole entry, looked up): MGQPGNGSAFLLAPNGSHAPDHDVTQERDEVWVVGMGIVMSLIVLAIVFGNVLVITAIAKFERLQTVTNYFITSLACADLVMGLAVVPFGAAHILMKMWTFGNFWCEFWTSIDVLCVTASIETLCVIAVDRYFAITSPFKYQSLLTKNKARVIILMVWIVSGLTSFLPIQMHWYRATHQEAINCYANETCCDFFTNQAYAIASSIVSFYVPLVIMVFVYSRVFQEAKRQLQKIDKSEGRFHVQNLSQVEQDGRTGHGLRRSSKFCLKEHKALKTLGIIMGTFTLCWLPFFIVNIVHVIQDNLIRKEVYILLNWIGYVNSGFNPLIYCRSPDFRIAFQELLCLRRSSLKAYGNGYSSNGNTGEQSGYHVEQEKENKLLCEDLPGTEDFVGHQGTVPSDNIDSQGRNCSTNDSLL
Outline: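 Cells (CHO, stable ADRB2 overexpression) incubated 18-20hr at 37C; compounds added from DMSO; agonist mix (1nM isoproterenol, 100uM IBMX, 25uM Ro-20-1724) added; 0.5hr RT; d2-cAMP and anti-cAMP-cryptate added; 1hr RT; 665/615 nm read.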

[18] = target: D(2) dopamine receptor (Homo sapiens) (UniProt P14416); test: Dopamine D2 receptor (DRD2) small molecule agonists, cell-based qHTS assay (AID 1963594); further: nearly all actives have a fitted effect of over 35% in size
D(2) dopamine receptor (Homo sapiens), sequence (P14416 whole entry, looked up): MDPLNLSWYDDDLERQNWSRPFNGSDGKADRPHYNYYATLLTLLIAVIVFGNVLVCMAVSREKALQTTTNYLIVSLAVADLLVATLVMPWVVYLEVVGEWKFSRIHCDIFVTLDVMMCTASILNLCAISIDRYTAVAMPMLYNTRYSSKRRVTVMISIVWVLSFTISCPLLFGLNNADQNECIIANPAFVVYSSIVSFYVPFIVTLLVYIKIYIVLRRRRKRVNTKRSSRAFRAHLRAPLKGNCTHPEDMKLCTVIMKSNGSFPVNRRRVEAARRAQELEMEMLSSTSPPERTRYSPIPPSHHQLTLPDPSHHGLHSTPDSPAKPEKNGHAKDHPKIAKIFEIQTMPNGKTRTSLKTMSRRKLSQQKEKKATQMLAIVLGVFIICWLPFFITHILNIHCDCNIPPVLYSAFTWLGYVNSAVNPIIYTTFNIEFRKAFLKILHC
Outline: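 HEK293 cells stably expressing DRD2 were cultured 24 h at 37 C, then given Ro20-1724 (0.1 mM final) and compounds for 10 min at room temperature. NKH477 (200nM) was then added for 30 min. cAMP was read by HTRF.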

[19] = target: D(2) dopamine receptor (Homo sapiens) (UniProt P14416); test: Dopamine D2 receptor (DRD2) small molecule antagonists, cell-based qHTS assay (AID 1963595; active means well fitted inhibition curve with a large enough effect in the signal ratio in the repeat runs, with a control signal flat; the % refers to the signal ratio)
Outline: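 Stable D2 receptor HEK293 line, 24 h after seeding. Compound preincubated 10 min, then quinpirole (12 nM) with forskolin analogue NKH477 (200 nM), 30 min, room temperature. Detection by time-resolved FRET of cAMP.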

Measured: Potency

CO[Si](CCCNc1ccccc1)(OC)OC
inactive: all assays above

C=C(C)c1cccc(C(C)(C)N=C=O)c1
not listed: [11] | [17] | [18]
inactive: all other assays above

O=C(O)c1ccccc1NCCc1ccccc1
not listed: [15]
inactive: all other assays above

COCCc1ccccn1
not listed: [11] | [17]
inactive: all other assays above

CCOc1cccc(N)c1
inactive: all assays above

FC(F)OC(Cl)C(F)(F)F (stereo not drawn)
inactive: all assays above

CCC(=O)O[C@]1(C(=O)COC)[C@@H](C)C[C@H]2[C@@H]3CCC4=CC(=O)C=C[C@]4(C)C3(F)[C@@H](O)C[C@@]21C (stereo partly drawn)
not listed: [11] | [15] | [16] | [18]
inactive: all other assays above
